Test results reported in PubChem BioAssay AID2315 (National Center for Advancing Translational Sciences (NCATS), 2010).
About 27,000 (9.3%) of roughly 290,000 compounds were called active. This is one part of a sample in which actives are shown more often than they occur. A number with no mark means an inactive call. No stated cut-off is given here; in the data, active means inhibition mostly above about 28% (no sharp cut-off); inactive means mostly below about 43%.

Assay: A qHTS for Small Molecule Inhibitors of Shiga Toxin; further: 0% is about no effect
Conditions: Vero cells, Shiga toxin protein synthesis inhibition reporter; at 38.7 µM, active compounds read high

| SMILES | inhibition |
| --- | --- |
| C/C(N)=C(/C#N)C(=O)COC(=O)c1cc(-c2ccccc2)nc2ccc(Br)cc12 | -3.47% |
| CCOc1ccc(C2NC(=S)NC3=C2CCc2ccccc23)cc1 (stereo unspecified) | 50.5% (active) |
| CC1CC(C)CN(CCCNC(=O)c2csc3c2CCCCC3)C1 (stereo unspecified) | -1.88% |
| c1ccc(Cc2ccc(OCCn3ccnc3)cc2)cc1 | 1.57% |
| Cc1nc2nc[nH]n2c(=O)c1C/C=C/c1ccccc1 | -3.93% |
| Cc1nnc(C)n1/N=C/c1ccc(C(C)C)cc1 | -9.61% |
| O=C(CN1C(=O)COc2ccc(Cl)cc21)N1CCOCC1 | -1.98% |
| COc1ccc(N(C(=O)c2snc(C(N)=O)c2N)C(C(=O)NC2CCCC2)c2ccco2)cc1OC (stereo unspecified) | 10.1% |
| O=C(c1cc2cc(Br)cc(Br)c2oc1=O)N1CCOCC1 | 11.8% |
| COCCn1cnc2c1c(=O)n(Cc1ccc(Br)cc1)c(=O)n2Cc1ccccc1 | 15.6% |
| O=C(Cn1c(=S)nc2ccccn21)N1CCc2ccccc2C1 | 38.4% |
| O=C(NC1CC1)c1ccc2c(c1)NC(=O)c1ccccc1S2 | 13.2% |
| O=C(Nc1ccccc1Cl)NC1(C(=O)N2CCOCC2)CCCCC1 | 3.21% |
| O=[N+]([O-])c1ccccc1/C=C/CN1CCC(O)CC1 | -7.66% |
| Cc1cc(C(F)(F)F)n2ncc(-c3ccccc3)c2n1 | -2.7% |
| CCCCCCOc1ccc(OC(=O)c2cccnc2)cc1 | 37.9% |
| O=C(CCS(=O)(=O)c1ccc2c(c1)NC(=O)CS2)NCc1ccccc1Cl | 5.67% |
| COc1ccc(C(=O)N2CCCCC2C(=O)Nc2ccc(-n3nc(C)cc3C)cc2)o1 (stereo unspecified) | -7.96% |
| Cc1cccc(-n2c(O)c(/C=N/N3CCOCC3)c(=O)[nH]c2=S)c1 | -12.5% |
| COc1ccc(NC(=O)CC2C(=O)NC3CCCCC3N2C(=O)c2ccc(F)cc2)cc1 (stereo unspecified) | -4.42% |
| COc1ccc(NC(=O)N2CCCC(C(=O)Nc3ccccc3OC)C2)cc1 (stereo unspecified) | -5.66% |
| COc1ccc(C(=S)Nc2ccccc2)cc1 | 62.5% (active) |
| COCCCNC(=S)NC(=O)c1ccc([N+](=O)[O-])cc1 | 34% (active) |
| Cc1cccc(NC(=O)NC(=S)NC(=O)c2ccccc2)c1 | 80.2% (active) |

| SMILES | inhibition |
| --- | --- |
| Nc1ccc(S(=O)(=O)Nc2nccc(/C=C/c3ccc(Br)s3)n2)cc1 | 2.79% |
| CC1CCN(C(=O)c2ccc3c(c2)NC(=O)CN3)CC1 | -6.93% |
| NS(=O)(=O)c1ccc(NC(=O)COC(=O)c2ccc(Cl)nc2)cc1 | -4.23% |
| COc1ccc(CNc2ncnc3ccccc23)cc1 | -14.9% |
| CCOC(=O)n1c(SCC(=O)N(CC)CC)nc2ccccc21 | -11% |
| O=C(CSc1nnnn1C1CCCC1)Nc1ccc2c(c1)OCCO2 | 129% (active) |
| Cc1cc(CO)nn1-c1ccc([N+](=O)[O-])cc1 | 12.4% |
| COC(=O)CSc1nnc(NC(=O)CCc2ccccc2)s1 | 10.7% |
| Cc1ccc(C(=O)Nc2ccc(NC(=O)c3cccs3)cc2)c(C)c1 | 2.76% |
| O=C(c1ccc2c(c1)OCO2)N1CCN(C(=O)c2ccco2)CC1 | 17% |
| Cc1cccc(NC(=S)N2CCC(c3nc4ccccc4s3)CC2)c1 | -9.34% |
| COc1ccc(OC)c(-c2csc(-c3cccs3)n2)c1 | 45.3% (active) |
| O=C(/C=C/c1ccc(Cl)c([N+](=O)[O-])c1)c1ccc(O)cc1 | 10.6% |
| CC(Oc1ccccc1)C(=O)Nc1c2c(nn1-c1ccccc1)CS(=O)C2 (stereo unspecified) | -1.03% |
| COc1ccc(CN2C(=O)C(C)S/C2=N/N=C/c2ccco2)cc1 (stereo unspecified) | 137% (active) |
| COc1ccc(NC(=O)C2CCC(CNC(=O)[C@@H]3Cc4ccccc4CN3)CC2)cc1 (stereo partly specified) | 8.69% |
| O=C(NCc1ccco1)c1nn2cccnc2c1Cl | 18.5% |
| O=C(CCc1nnc2ccc(NCc3ccccc3Cl)nn12)NCC1CCN(C2CCCC2)C1 (stereo unspecified) | 8.94% |
| Cc1nc(C)c(C(=O)Nc2cccc(C)c2C)o1 | -7.98% |
| Cc1cccc(NS(=O)(=O)c2ccc(C(=O)NCC(C)(C)N3CCOCC3)cc2)c1C | -13% |
| COc1ccc(-c2nc3c(s2)CCc2onc(-c4ccc(OC)cc4)c2-3)cc1 | -4% |
| Cc1cccc(-c2noc(CCC(=O)NC3CCCC3)n2)c1 | 24.9% |
| COc1cc(/C=N/NC(=O)c2cccnc2)ccc1OC(=O)c1cccc(Br)c1 | -22.1% |
| Cc1cccc(N(CC(=O)Nc2ccc(-c3nc4ccc(C)cc4s3)cc2)S(C)(=O)=O)c1 | 146% (active) |

| SMILES | inhibition |
| --- | --- |
| COc1ccc(NC(=O)CSc2ccc(-c3ccco3)nn2)c(OC)c1 | -11.2% |
| Nc1nnc2c(C(F)(F)F)nc3ccccc3n12 | -8.69% |
| CC1CN(C(=S)Nc2ccc(Br)cc2Cl)CC(C)O1 (stereo unspecified) | -7.71% |
| Cc1c(C(=O)N2CCN(c3ccc(F)cc3)CC2)oc2c1C(=O)CCC2 | -4.3% |
| Cc1cccc(CC(=O)N2CCN=C2SCc2ccc([N+](=O)[O-])cc2)c1 | 2.92% |
| Cc1nc(C(=O)Nc2ccc(Cl)cc2)sc1C1(C)CC(c2ccccc2)=NO1 (stereo unspecified) | -2.44% |
| Cc1cc(C)cc(NC(=O)C2CCCN(S(=O)(=O)c3ccc4[nH]c(=O)ccc4c3)C2)c1 (stereo unspecified) | 14.1% |
| COc1ccc(CN(C)C(=O)c2cc(-c3ccc(C)cc3C)nc3ccccc23)c(OC)c1OC | -8.91% |
| Cc1[nH]c2ccccc2c1/C=N/NC(=O)CNC(=O)c1ccc2c(c1)OCO2 | -14.9% |
| COc1ccc(C(=O)NCc2nnc(SCCOc3ccccc3)n2C)cc1 | -8.47% |
| O=c1c(-c2ccccc2)coc2cc(O)ccc12 | 93% (active) |
| CCC1CCCCN1C(=O)CSc1nc2c(c(=O)n1C)SC(C)C2 (stereo unspecified) | -5.97% |
| O=C(N/N=C/c1cccc(OCc2ccccc2)c1)c1ccc(Br)o1 | 46.8% (active) |
| c1ccc(-c2ccc(OCCN3CCOCC3)cc2)cc1 | 86.3% (active) |
| Cn1c(SCC(=O)N2CCCC2)nnc1-c1ccc2c(c1)OCO2 | 38.6% |
| CN1CCN(C(=O)c2ccccc2NC(=O)COc2ccccc2Cl)CC1 | 30.2% (active) |
| COc1cc(NC(=O)c2ccc(-c3csc(C)n3)cc2)c(OC)cc1Cl | -19.7% |
| Cc1cc(C)nc(SCc2cn3c(C)cc(C)nc3n2)n1 | 2.5% |
| CC(=O)Nc1ccc(NC(=O)CN2C(=O)COc3ccc(S(=O)(=O)N4CCCCC4)cc32)cc1 | -6% |
| C/C(=N/NC(=O)C1COc2ccccc2O1)c1ccco1 (stereo unspecified) | 3.3% |
| Cc1cc2c(s1)c1cnn(Cc3c(F)cccc3Cl)c(=O)c1n2C | 12.5% |
| COc1ccc(C2=NS(=O)(=O)N(C)C(C(=O)N(C)Cc3ccccc3)=C2)cc1 | 0.266% |
| O=C(CN1C(=O)c2cccnc2Oc2ccc(Cl)cc21)NCCc1ccccc1 | 3.75% |
| CNC(=O)N1c2ccccc2C=Cc2ccccc21 | -6.09% |

| SMILES | inhibition |
| --- | --- |
| Cc1cccc(NC(=O)c2sc3nc4c(c(-c5ccco5)c3c2N)CCC4)c1 | -3.76% |
| O=C(/C=C/c1ccc(Cl)cc1)Nc1ccc(S(=O)(=O)Nc2ncccn2)cc1 | 17% |
| CCCCC(=O)N/N=C(\C)CC(=O)Nc1cc(Cl)ccc1OC | 2.31% |
| O=C(NC(Cc1ccccc1)C(=O)O)/C(=C\c1ccccc1)NC(=O)c1ccco1 (stereo unspecified) | -11.9% |
| COc1ccc(-n2nc3c(N4CCC(C(=O)NCc5ccccc5)CC4)nnc(C)c3c2C)cc1 | -7% |
| COc1ccc(-c2cc(C(=O)NC(Cc3c[nH]c4ccccc34)C(=O)O)c(C)o2)cc1OC (stereo unspecified) | 29.3% (active) |
| Cc1ccnc(NC(=O)c2ccc(NC(=O)c3ccco3)cc2)c1 | 64.6% (active) |
| CC(=NC1CCN(Cc2ccccc2)CC1)c1c(O)[nH]c(=O)[nH]c1=O | 21% |
| Cc1cccc(NC(=O)C2CCCN(C(=O)Nc3ccc(F)cc3)C2)c1C (stereo unspecified) | 1.84% |
| COC(=O)c1ccc(NCC(=O)c2ccccc2)cc1 | 85.2% (active) |
| Nc1nc(SCC(=O)NCCN2CCOCC2)nc2sc3c(c12)CCC3 | 7.28% |
| Cc1ccc(S(=O)(=O)N(CCCN(C)C)Cc2ccc3c(c2)OCO3)cc1 | 9.86% |
| COc1cccc(/C=N/Nc2ncc(C(F)(F)F)cc2Cl)c1O | -37.7% (active) |
| CN(C)c1ccc(C(CNC(=O)c2ccc(F)cc2)c2c[nH]c3ccccc23)cc1 (stereo unspecified) | 5.91% |
| O=C(N/N=C/c1ccc2c(c1)OCO2)C(=O)N1CCCC1 | 76.5% (active) |
| CCCc1ccc(OCC(=O)NNC(=S)NC(=O)c2ccco2)cc1 | -7.48% |
| CNS(=O)(=O)c1cccc(C(=O)NC2CCCc3ccccc32)c1 (stereo unspecified) | 2.04% |
| CC1CN(C(=S)Nc2cccc(F)c2)CC(C)O1 (stereo unspecified) | -2.89% |
| CCOC(=O)N/N=C/c1cn(Cc2ccccc2Cl)c2ccccc12 | 20.2% |
| CC1(C(=O)NNC(=S)NCC2CCCO2)CC1(Cl)Cl (stereo unspecified) | -2.83% |
| C/C(=N\NC(=O)Cc1ccc(Cl)cc1)c1ccccn1 | 13.2% |
| Cc1ccc(C)c(N2CCN(C(=O)CCCn3c(=O)c4cccn4c4cccnc43)CC2)c1 | -8.84% |
| CC(CCc1ccc(O)cc1)NCc1ccc(Cl)cc1Cl (stereo unspecified) | -4.82% |
| O=C(Nc1ccc(OCC(=O)N2CCOCC2)cc1)c1cc(F)c(F)cc1Cl | 24.7% |
